Results taken from PubChem BioAssay AID1159580 (chemical genetic matrix, 2015).
In all, about 5,500 compounds went through this assay and about 2,000 (36%) were called active. Roughly 18% stayed inconclusive and do not appear here. No stated cut-off is given here; in the data, active means normalized growth mostly below about 0.91 (no sharp cut-off); inconclusive means no clear call, values can overlap the other calls; inactive means mostly above about 0.92. Some of the results follow.

Assay: chemical genetic growth profiling, strain panel (AID 1159580);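 further: tested at 20 µM; growth read once vehicle control cultures reached saturation at 30 °C; 1 = growth at the plate median or of vehicle wells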
Conditions: S. cerevisiae deletion strains, growth OD

Measured: normalized growth

NCC#Cc1ccccc1
inactive: locus YAL013W, strain DEP1, stronger effect = lower value 1.04 | locus YAL040C, strain CLN3, stronger effect = lower value 0.989 | locus YCL061C, strain MRC1 (second series), stronger effect = lower value 1.01 | locus YDR150W, strain NUM1, stronger effect = lower value 1.02 | locus YDR363W, strain ESC2, stronger effect = lower value 1.02 | locus YER002W, strain NOP16, stronger effect = lower value 1 | locus YGR229C, strain SMI1, stronger effect = lower value 1.07 | locus YMR263W, strain SAP30, stronger effect = lower value 1 | locus YMR307W, strain GAS1, stronger effect = lower value 1.01 | locus YNL128W, strain TEP1, stronger effect = lower value 1.01 | locus YNL153C, strain GIM3, stronger effect = lower value 1.15 | locus YNL175C, strain NOP13, stronger effect = lower value 1.01 | locus YNL197C, strain WHI3, stronger effect = lower value 1.01 | locus YNL224C, strain SQS1, stronger effect = lower value 1.01 | locus YOR083W, strain WHI5 (second series), stronger effect = lower value 1.01 | locus YPL055C, strain LGE1, stronger effect = lower value 1.04
